According to PubChem BioAssay (Tox21):
Inconclusive results are not listed. Calls of active or inactive are those of the source. Unless noted, calls follow the shape of the dose curve; as a rule, active = well fitted curve in the direction sought with a large enough effect in the repeat runs; inconclusive = weak or mixed curves; inactive = no such curve, though single readings can be large; an effect the other way counts as inactive or inconclusive.

Columns and labels:
[1] = qHTS assay to identify small molecule agonists of the estrogen receptor alpha (ER-alpha) signaling pathway in the presence of an antagonist - cell viability counter screen (AID 1259386);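 also: series mostly up to about 92 µM; cells exposed to compounds for 22 h at 37 °C before the viability read; nearly all actives have a fitted effect of over 30% in size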
Outline: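 Cytotoxicity was measured in parallel with the ERE-luciferase agonist screen, in the same wells. The cells were VM7Luc4E2, which endogenously express ER-alpha, and treatment was with compounds plus 10.0nM ICI-182,780 for 22hr.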

[2] = target: Progesterone receptor (Homo sapiens) (UniProt P06401); assay: qHTS assay to identify small molecule agonists of the progesterone receptor (PR) signaling pathway (AID 1346784; calls by dose curve; also: nearly all actives have a fitted effect of over 30% in size; also: potency is read from the fitted curve at half-maximal effect)
Chain of Progesterone receptor (Homo sapiens) (P06401 whole entry, looked up): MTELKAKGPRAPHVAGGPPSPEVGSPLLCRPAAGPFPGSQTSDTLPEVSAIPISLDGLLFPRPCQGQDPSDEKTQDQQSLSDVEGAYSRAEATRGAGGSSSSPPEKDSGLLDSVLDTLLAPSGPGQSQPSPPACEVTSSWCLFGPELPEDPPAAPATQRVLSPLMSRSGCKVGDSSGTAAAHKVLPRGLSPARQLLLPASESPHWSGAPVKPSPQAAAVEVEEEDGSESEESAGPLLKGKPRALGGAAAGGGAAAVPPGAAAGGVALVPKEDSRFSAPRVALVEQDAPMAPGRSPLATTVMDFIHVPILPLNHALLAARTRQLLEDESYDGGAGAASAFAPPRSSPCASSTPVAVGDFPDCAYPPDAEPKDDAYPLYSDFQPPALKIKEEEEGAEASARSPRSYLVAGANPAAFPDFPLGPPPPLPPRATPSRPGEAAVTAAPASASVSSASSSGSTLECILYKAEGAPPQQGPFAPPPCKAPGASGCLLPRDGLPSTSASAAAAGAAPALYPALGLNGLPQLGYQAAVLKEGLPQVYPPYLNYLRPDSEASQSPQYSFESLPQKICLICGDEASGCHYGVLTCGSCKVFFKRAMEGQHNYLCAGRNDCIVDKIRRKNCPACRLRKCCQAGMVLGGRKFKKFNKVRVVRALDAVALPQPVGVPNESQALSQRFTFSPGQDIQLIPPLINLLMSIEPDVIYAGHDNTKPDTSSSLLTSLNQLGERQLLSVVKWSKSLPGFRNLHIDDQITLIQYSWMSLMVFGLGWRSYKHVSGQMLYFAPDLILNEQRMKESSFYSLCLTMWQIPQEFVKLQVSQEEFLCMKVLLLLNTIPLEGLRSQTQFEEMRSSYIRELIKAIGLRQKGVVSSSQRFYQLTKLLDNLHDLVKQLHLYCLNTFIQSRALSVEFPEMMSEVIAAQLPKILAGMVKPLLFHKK
Outline: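 Seed PR-UAS-bla HEK 293T cells (2% charcoal-stripped FBS), incubate 6 hr at 37C; add compounds in DMSO, 16 hr at 37C; add LiveBLAzer B/G substrate, 2 hr RT; read fluorescence intensity.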

[3] = target: Progesterone receptor (Homo sapiens) (UniProt P06401); assay: qHTS assay to identify small molecule antagonists of the progesterone receptor (PR) signaling pathway (AID 1346795; active = well fitted inhibition curve with a large enough effect in the signal ratio in the repeat runs, not every such curve was filed as active; the % refers to the signal ratio)
Outline: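 Screening used a GripTite HEK293T line with PR-responsive UAS-beta-lactamase. Cells were challenged with compound in the presence of 1 nM R5020 final for 16 hr at 37C; B/G FRET substrate, 2 hr room temperature, fluorescence.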

[4] = qHTS assay to identify small molecule antagonists of the progesterone receptor (PR) signaling pathway - cell viability counter screen (AID 1346798); also: series mostly up to about 92 µM; nearly all actives have a fitted effect of over 50% in size
Outline: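 Measures cytotoxicity in parallel with the PR antagonist reporter read: HEK293T PR-UAS-bla cells get compound and R5020 for 16 hr, and remaining viable cells are quantified by CellTiter-Glo luminescence.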

[5] = qHTS assay to identify small molecule agonists of the progesterone receptor (PR) signaling pathway - cell viability counter screen (AID 1346799; calls by dose curve; also: nearly all actives have a fitted effect of over 45% in size)
Outline: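 Using the same plates as the PR reporter screen, HEK293T PR-UAS-bla cells received compounds for 16 hr at 37C and were then lysed with CellTiter-Glo; luminescence was read 30 min later at room temperature.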

[6] = qHTS assay to identify small molecule agonists of the TGF-beta/Smad signaling pathway - cell viability counter screen (AID 1346829); also: top concentration of the series differs between compounds; nearly all actives have a fitted effect of over 45% in size
Outline: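 Here the cytotoxicity of library compounds is measured in SBE-bla HEK 293T cells treated for 5 hr, using CellTiter-Glo added to wells already read for the beta-lactamase reporter.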

[7] = qHTS assay to identify small molecule agonists of the TGF-beta/Smad signaling pathway (AID 1346859; active = well fitted activation curve with a large enough effect in the signal ratio in the repeat runs, not every such curve was filed as active; the % refers to the signal ratio; also: series mostly up to about 77 µM)
Outline: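 Beta-lactamase reporter activity downstream of Smad binding elements was measured in stably transfected HEK 293T cells; compounds were incubated for 5 hr, substrate for 2 hr at room temperature.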

[8] = qHTS assay to identify small molecule antagonists of the TGF-beta/Smad signaling pathway - cell viability counter screen (AID 1346824); also: nearly all actives have a fitted effect of over 50% in size
Outline: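 SBE-bla HEK 293T cells were plated overnight at 37 C, then given compounds in DMSO plus TGF-beta1 (added as 0.25 ng/mL solution) for 5 hr. After the bla read, CellTiter-Glo was added to the same wells and luminescence read after 30 min at room temperature.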

[9] = target: Thyrotropin-releasing hormone receptor (Homo sapiens) (UniProt P34981); assay: qHTS assay to identify small molecule antagonists of the thyrotropin-releasing hormone receptor (TRHR) signaling pathway (AID 1346877; active = well fitted inhibition curve with a large enough effect in the repeat runs, not every such curve was filed as active; also: series mostly up to about 51 µM)
Chain of Thyrotropin-releasing hormone receptor (Homo sapiens) (P34981 whole entry, looked up): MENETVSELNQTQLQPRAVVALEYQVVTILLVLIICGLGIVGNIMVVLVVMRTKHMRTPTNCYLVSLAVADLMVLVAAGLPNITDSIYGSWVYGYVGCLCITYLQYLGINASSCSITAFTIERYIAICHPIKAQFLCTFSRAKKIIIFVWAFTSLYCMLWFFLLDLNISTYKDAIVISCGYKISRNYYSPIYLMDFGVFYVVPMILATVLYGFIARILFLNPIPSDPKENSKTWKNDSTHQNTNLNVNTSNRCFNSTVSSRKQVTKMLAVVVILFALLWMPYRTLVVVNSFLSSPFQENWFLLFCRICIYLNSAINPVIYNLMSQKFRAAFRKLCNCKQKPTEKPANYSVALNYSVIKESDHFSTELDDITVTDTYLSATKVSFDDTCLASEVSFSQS
Outline: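 Antagonism is measured as suppression of the calcium response to 1 nM TRH in TRHR-HEK293 cells that have been dye-loaded for 2 h at 37 °C after overnight plating. Each compound is tested at 15 concentrations in triplicate.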

[10] = target: Thyrotropin-releasing hormone receptor (Homo sapiens) (UniProt P34981); assay: qHTS assay to identify small molecule agonists of the thyrotropin-releasing hormone receptor (TRHR) signaling pathway (AID 1346891; calls by dose curve;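 also: HEK293 cells expressing TRHR with calcium dye readout; series mostly up to about 58 µM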)
Outline: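 Overnight-plated (18 h, 37 °C, 5% CO2) TRHR-Hek293 cells; 2 h calcium dye at 37 °C; compound in DMSO; 3-min kinetic fluorescence read.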
% is scaled to controls: 0 for no effect and ±100 for the full control effect.

C[N+]1(C)CCCC(OC(=O)C(O)(c2ccccc2)c2ccccc2)C1 (stereo not drawn)
active: Potency [2] 15 µM
inactive: Potency [1] | Potency [3] | Potency [4] | Potency [5] | outcome [6] | outcome [7]

C=COC(=O)C(C)(CC)CCC(C)C (stereo not drawn)
inactive: Potency [1] | Potency [2] | Potency [3] | Potency [4] | Potency [5] | outcome [8] | outcome [6] | outcome [7] | outcome [9] | Potency [10]

CN(C)CCN(C)CCN(C)C
inactive: Potency [1] | Potency [2] | Potency [3] | Potency [4] | Potency [5] | outcome [8] | outcome [6] | outcome [9] | Potency [10]

CC1=NS(=O)(=O)c2cc(Cl)ccc2N1
inactive: Potency [1] | Potency [2] | Potency [3] | Potency [4] | Potency [5] | outcome [6] | outcome [7]

CC[N+](CC)(CC(=O)Nc1c(C)cccc1C)Cc1ccccc1 (tested in a mixture with another compound)
inactive: Potency [1] | Potency [2] | Potency [3] | Potency [4] | Potency [5] | outcome [6] | outcome [7]

CC(C)=CCC/C(C)=C/C#N
inactive: Potency [1] | Potency [2] | Potency [3] | Potency [4] | Potency [5] | outcome [8] | outcome [6] | outcome [7] | outcome [9] | Potency [10]

COc1c(N2CCNC(C)C2)c(F)cc2c(=O)c(C(=O)O)cn(C3CC3)c12 (stereo not drawn)
inactive: Potency [1] | Potency [2] | Potency [3] | Potency [4] | Potency [5] | outcome [8] | outcome [6] | outcome [7] | outcome [9] | Potency [10]

O=S(=O)(O)c1cccc2ccccc12
inactive: Potency [1] | Potency [2] | Potency [3] | Potency [4] | Potency [5] | outcome [8] | outcome [6] | outcome [7] | outcome [9] | Potency [10]

CC(C)[C@H]1CC[C@@H](C)CC1=O
inactive: Potency [1] | Potency [2] | Potency [3] | Potency [4] | Potency [5] | outcome [6] | outcome [7]

CCCCOC(=O)CCC(C)=O
inactive: Potency [1] | Potency [2] | Potency [3] | Potency [4] | Potency [5] | outcome [8] | outcome [6] | outcome [7] | outcome [9] | Potency [10]

CC(=O)NC(=O)c1ccccc1O
inactive: Potency [1] | Potency [2] | Potency [3] | Potency [4] | Potency [5] | outcome [8] | outcome [6] | outcome [7] | outcome [9] | Potency [10]

CC(=O)c1ccc2ccccc2c1
inactive: Potency [1] | Potency [2] | Potency [3] | Potency [4] | Potency [5] | outcome [8] | outcome [6] | outcome [7] | outcome [9] | Potency [10]

O=C(CO)[C@@H](O)[C@H](O)[C@H](O)CO
inactive: Potency [1] | Potency [2] | Potency [3] | Potency [4] | Potency [5] | outcome [8] | outcome [6] | outcome [7] | outcome [9] | Potency [10]

O=C1CCCCCCCCCCCCCCO1
inactive: Potency [1] | Potency [2] | Potency [3] | Potency [4] | Potency [5] | outcome [8] | outcome [6] | outcome [7] | outcome [9] | Potency [10]

CCOC(=O)COc1cc(-n2ncc(C(F)(F)F)c(C)c2=O)c(F)cc1Cl
inactive: Potency [1] | Potency [2] | Potency [3] | Potency [4] | Potency [5] | outcome [8] | outcome [6] | outcome [9] | Potency [10]

CCCCCC(C)N (stereo not drawn)
inactive: Potency [1] | Potency [2] | Potency [3] | Potency [4] | Potency [5] | outcome [8] | outcome [6] | outcome [7] | outcome [9] | Potency [10]

C[C@H]1[C@H](NC(=O)/C(=N/OC(C)(C)C(=O)O)c2csc(N)n2)C(=O)N1S(=O)(=O)O (stereo in doubt)
inactive: Potency [1] | Potency [2] | Potency [3] | Potency [4] | Potency [5] | outcome [6] | outcome [7]

CC(C)C[C@@H](N)C(=O)O
inactive: activity change, negative = cytotoxicity [1] 2.39% [at 19 µM] | activation [2] -1.5% [at 19 µM] | activity change, negative = inhibition [3] 12.3% [at 18.9 µM] | activity change, negative = cytotoxicity [4] -9.21% [at 18.9 µM] | activity change, negative = cytotoxicity [5] -1.58% [at 19 µM] | viability change, negative = cytotoxic [8] -3.28% [at 15.8 µM] | activity change, negative = cytotoxicity [6] 15.2% [at 15.8 µM] | activation [7] 0.277% [at 15.8 µM] | activity, negative = inhibition [9] -3.99% [at 10.5 µM] | activation [10] -0.187% [at 11.8 µM]

CCCCS(=O)(=O)N[C@@H](Cc1ccc(OCCCCC2CCNCC2)cc1)C(=O)O
inactive: Potency [1] | Potency [2] | Potency [3] | Potency [4] | Potency [5] | outcome [8] | outcome [6] | outcome [7] | outcome [9] | Potency [10]

CC(CC=O)CC(C)(C)C (stereo not drawn)
inactive: Potency [1] | Potency [2] | Potency [3] | Potency [4] | Potency [5] | outcome [8] | outcome [6] | outcome [7] | outcome [9] | Potency [10]

NC(CCC(=O)O)C(=O)O (stereo not drawn)
inactive: Potency [1] | Potency [2] | Potency [3] | Potency [4] | Potency [5] | outcome [8] | outcome [6] | outcome [7] | outcome [9] | Potency [10]

CCCCN(CCC(=O)OCC)C(C)=O
inactive: Potency [1] | Potency [2] | Potency [3] | Potency [4] | Potency [5] | outcome [8] | outcome [6] | outcome [7] | outcome [9] | Potency [10]

CC(C)(CCC(=O)O)C(=O)O
inactive: Potency [1] | Potency [2] | Potency [3] | Potency [4] | Potency [5] | outcome [8] | outcome [6] | outcome [7] | outcome [9] | Potency [10]

CCOC(=O)c1ccccc1
inactive: Potency [1] | Potency [2] | Potency [3] | Potency [4] | Potency [5] | outcome [8] | outcome [6] | outcome [7] | outcome [9] | Potency [10]

COc1ccc2cc1Oc1cc3c(cc1OC)CC[N+](C)(C)[C@H]3Cc1ccc(cc1)Oc1c(OC)c(OC)cc3c1[C@@H](C2)[N+](C)(C)CC3
inactive: Potency [1] | Potency [2] | Potency [3] | Potency [4] | Potency [5] | outcome [8] | outcome [6] | outcome [7] | outcome [9] | Potency [10]
